Assay [1] is described as follows: inhibitors of TNFa-induced NFkB p65 translocation, primary screen, imaging, HUVEC, MLSMR starter and 10KST1 sets (AID 438;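 active = inhibition above 20% together with a positive visual image hit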;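 note: compound added about 3h40 before a 20 min TNFalpha stimulation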;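 for inhibition: signal is the nuclear over cytoplasmic p65 intensity ratio per well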). The conditions noted are these: HUVEC TNFa-induced p65 nuclear translocation; cell count: measured here: nuclei count (cytotoxicity indicator), at 2.08 µM; inhibition: at 2 µM, stronger effect = higher value, 0% TNFa-plus-vehicle, 100% no-TNFa wells.
Assay [2] is described as follows: inhibitors of mutant huntingtin aggregation, primary screen, imaging, exon1htt(103Q)mCFP cells, high-content imaging (AID 483;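 active = visual image review flags a hit and inhibition of aggregation exceeds 20%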;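 note: compound exposure lasted 3 days before fixation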;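 for nuclei count: percent of the per-plate median nuclei count of sample wells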). To be noted: exon1htt(103Q)mCFP cell line, aggregate imaging, at 2 µM; inhibition of aggregation: stronger effect = higher value; nuclei count: measured here: cell count, toxicity.
Assay [3] is described as follows: inhibitors of E-selectin induction by TNFa, primary screen, imaging, HUVEC, immunofluorescence, MLSMR starter and 10KST1 sets (AID 487;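 active = visually confirmed hit in the image check and inhibition above 20%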;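 for inhibition: signal is fraction of cell area covered by stained E-selectin grains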;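 for nuclei count: 100% = median nuclei count of all wells on the same plate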). To be noted: HUVEC TNFalpha-induced E-selectin immunofluorescence imaging, at 2 µM; inhibition: stronger effect = higher value; nuclei count: measured here: cell number, toxicity.
The target of assay [4] is Voltage-gated potassium channel subunit beta-2 (Rattus norvegicus) (UniProt P62483). The assay can be described thus: KvBeta enzyme negative modulators, primary screen, biochemical, NADPH fluorescence (AID 622;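 active = fluorescence slope higher than the sample average by over 3 SD, cut at about -0.22 in these data, passing the limit was not always enough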;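 note: slope of raw intensity against log time taken from 70 to 1610 s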). To be noted: recombinant KvBeta, 4-cyanobenzaldehyde reduction, at 10 µM, stronger effect = higher value.
Sequence of Voltage-gated potassium channel subunit beta-2 (Rattus norvegicus) (P62483 whole entry, looked up): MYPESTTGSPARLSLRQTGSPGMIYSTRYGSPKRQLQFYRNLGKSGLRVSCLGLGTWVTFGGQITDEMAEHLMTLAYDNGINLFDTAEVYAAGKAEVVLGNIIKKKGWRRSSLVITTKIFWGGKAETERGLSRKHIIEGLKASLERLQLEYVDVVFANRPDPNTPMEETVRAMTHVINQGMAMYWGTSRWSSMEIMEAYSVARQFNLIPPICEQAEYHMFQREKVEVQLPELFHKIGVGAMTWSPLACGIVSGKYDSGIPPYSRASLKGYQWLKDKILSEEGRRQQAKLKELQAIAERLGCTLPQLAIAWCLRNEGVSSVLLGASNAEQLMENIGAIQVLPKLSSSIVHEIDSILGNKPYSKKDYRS
For assay [5] the target is unchanged. The experiment in a line: KvBeta positive modulators, primary screen, biochemical, NADPH fluorescence (AID 623;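 active = NADPH fluorescence slope more negative than the mean of all samples by about 3 SD, 99.7% confidence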;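 note: fluorescence intensity change per second fitted from 20 to 320 s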). To be noted: Recombinant KvBeta, NADPH fluorescence decrease slope, 10 min; at 10 µM; stronger effect = lower value.
In assay [6] the target is Alpha-2C adrenergic receptor (Homo sapiens) (UniProt P18825). The assay can be described thus: modulators of alpha2C/GIRK thallium flux, primary screen, cell-based, HEK293 alpha2C/GIRK1/2 (AID 624;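 active = fluorescence slope after compound addition differing from the mean of all screened samples at 99.7% confidence, in either direction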;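 note: slope of fluorescence ratio to pre-addition baseline per second over 15 to 24 s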). To be noted: thallium flux BTC fluorescence, at 10 µM, actives lie on both sides.
Sequence of Alpha-2C adrenergic receptor (Homo sapiens) (P18825 whole entry, looked up): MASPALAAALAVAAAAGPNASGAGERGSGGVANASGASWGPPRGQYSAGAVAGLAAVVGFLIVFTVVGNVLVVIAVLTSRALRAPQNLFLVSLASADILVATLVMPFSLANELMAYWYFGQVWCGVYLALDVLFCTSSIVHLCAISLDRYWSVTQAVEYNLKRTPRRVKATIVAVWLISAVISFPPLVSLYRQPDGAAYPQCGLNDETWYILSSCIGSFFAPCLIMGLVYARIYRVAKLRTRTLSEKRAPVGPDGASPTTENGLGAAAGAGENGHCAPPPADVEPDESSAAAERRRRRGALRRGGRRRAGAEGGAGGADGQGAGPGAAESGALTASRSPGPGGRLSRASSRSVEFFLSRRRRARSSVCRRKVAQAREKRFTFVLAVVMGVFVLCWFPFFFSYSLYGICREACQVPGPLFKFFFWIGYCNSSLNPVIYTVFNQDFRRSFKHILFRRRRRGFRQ
A short description of assay [7]: inhibitors of Sendai virus-induced IRF3 signaling, primary screen, TLR/RLR signaling modifier project, cell-based, Sendai virus stimulus, luciferase, 10K MLSCN set (AID 602276;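 active = inhibition at or above 50% at 10 µM; inactive = inhibition below 50%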;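 note: firefly luciferase from ISG56 promoter only with Renilla not read in this screen; 0% = Sendai virus plus DMSO and 100% = medium plus DMSO without virus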). To be noted: HEK293 RL24 IRF3 luciferase reporter, at 10 µM, stronger effect = higher value. In general terms: Reporter assays use an easily measured gene product as a stand-in for the process of interest.

A short description of assay [8]: inhibitors of poly I:C-induced TLR3 signaling, primary screen, cell-based, poly I:C stimulus, luciferase, 10K MLSCN set (AID 602277). To be noted: HEK293-TLR3 RL24 IRF3 luciferase reporter, at 10 µM, stronger effect = higher value.

Active and inactive are the calls of the source.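 Rule for the calls, unless noted: active = inhibition of the reporter signal at or above 50%; inactive = inhibition below 50%.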

Take `O=C(NCC(=O)N1CCC(N2CCCCC2)CC1)C1CCCCC1`: the cell count in assay [1] came to 505. In addition, the inhibition in assay [1] was -12% (inactive); in assay [3] it was 10.2% (inactive); in assay [7] it was -3.39% (inactive); in assay [8], 1.58% (inactive). The inhibition of aggregation in assay [2] was 19.9% (inactive). In addition, the values for the nuclei count in assay [2] and in assay [3] were 91.8% and 91%, respectively. Also, the fluorescence slope in assay [4] was -0.481 (inactive). Besides, the NADPH fluorescence slope in assay [5] is -0.000128 (inactive). Also, the slope in assay [6] is 0.00598 (inactive).

For the compound `Cc1cc(NC(=O)COc2cccc(C)c2C)no1`, the cell count in assay [1] turned out to be 684. Moreover, the inhibition in assay [1] was 6.5% (inactive); in assay [3], -16.6% (inactive); in assay [7], -0.401% (inactive); in assay [8], 0.183% (inactive). Further, in assay [2], the inhibition of aggregation is -9.8% (inactive). In addition, the values for the nuclei count in assay [2] and in assay [3] were 104% and 121%, respectively. The fluorescence slope in assay [4] was -0.549 (inactive). In assay [5], the NADPH fluorescence slope is -2.5e-05 (inactive). The slope in assay [6] was 0.00696 (inactive).

Take `CC(=O)NC(CCS(C)(=O)=O)C(=O)Nc1cccc2ccccc12` (centres undefined): in assay [1], the cell count amounted to 667. Moreover, the inhibition in assay [1] is 3.9% (inactive); in assay [3], -7.5% (inactive); in assay [7], 1.24% (inactive); in assay [8] it was 31.9% (inactive). Further, the inhibition of aggregation in assay [2] was 18.3% (inactive). Also, the nuclei count came out at 100% in assay [2] and 108% in assay [3]. In addition, the fluorescence slope in assay [4] was -0.564 (inactive). Besides, in assay [5], the NADPH fluorescence slope was -3.4e-05 (inactive). In addition, the slope in assay [6] was 0.006 (inactive).

Turning to `Cc1nc2ccc(CCO)cc2s1`, the cell count in assay [1] worked out at 419. Also, the inhibition in assay [1] was 8% (inactive); in assay [3], -162% (inactive); in assay [7] it was 5.43% (inactive); in assay [8], 4.05% (inactive). For the same compound, the inhibition of aggregation in assay [2] was 2.9% (inactive). Further, the nuclei count in assay [2] turned out to be 93.2%; in assay [3], 112%. Further, the fluorescence slope in assay [4] was -0.652 (inactive). In assay [5], the NADPH fluorescence slope was 3.1e-05 (inactive). For the same compound, the slope in assay [6] is 0.00546 (inactive).

Take `CCCCCn1c(CN2CCN(c3cccc(Cl)c3)CC2)nc2c1c(=O)n(C)c(=O)n2C`: in assay [1], the cell count is 775. Further, the inhibition is 0.9% (inactive) in assay [1], -32.5% (inactive) in assay [3], -3% (inactive) in assay [7] and -10.4% (inactive) in assay [8]. In addition, in assay [2], the inhibition of aggregation is -13% (inactive). The nuclei count in assay [2] came to 109%; in assay [3], 113%. In assay [4], the fluorescence slope was -0.371 (inactive). Further, in assay [5], the NADPH fluorescence slope is -6e-05 (inactive). In assay [6], the slope is 0.00648 (inactive).

For `CC1(C)CC(=O)C=C(NC2CCS(=O)(=O)C2)C1` (centres undefined), in assay [1], the cell count stood at 624. Further, the inhibition in assay [1] is 11.3% (inactive); in assay [3] it was 10.6% (inactive); in assay [7], 15.5% (inactive); in assay [8], 39.3% (inactive). The inhibition of aggregation in assay [2] was 5.8% (inactive). The nuclei count in assay [2] worked out at 59.6%; in assay [3], 100%. Also, the fluorescence slope in assay [4] was -0.561 (inactive). Moreover, the NADPH fluorescence slope in assay [5] was 1.2e-05 (inactive). For the same compound, the slope in assay [6] is 0.00618 (inactive).

For the compound `Cc1cccc(NC(=O)c2ccc3ccccc3n2)n1`, in assay [1], the cell count stood at 408. Besides, the inhibition in assay [1] is -4.5% (inactive); in assay [3], -50.9% (inactive); in assay [7], -11.1% (inactive); in assay [8], -91.5% (inactive). Further, the inhibition of aggregation in assay [2] is 0.8% (inactive). The nuclei count in assay [2] stood at 86.6%; in assay [3], 95.8%. The fluorescence slope in assay [4] is -0.303 (inactive). The NADPH fluorescence slope in assay [5] is -1.5e-05 (inactive). Besides, in assay [6], the slope was 0.0061 (inactive).

In the case of `Cc1ccc2nc(NCCCN3CCOCC3)c(C=NCCCN3CCOCC3)c(=O)n2c1`, the cell count in assay [1] was 619. Also, the inhibition in assay [1] is -9.6% (inactive); in assay [3], -49.1% (inactive); in assay [7] it was 14.7% (inactive); in assay [8] it was 33.3% (inactive). In assay [2], the inhibition of aggregation was -38.5% (inactive). For the same compound, the nuclei count in assay [2] is 10.5%; in assay [3] it was 141%. Also, in assay [4], the fluorescence slope was -0.435 (inactive). Further, in assay [5], the NADPH fluorescence slope was -5.9e-05 (inactive). Moreover, the slope in assay [6] was 0.00509 (inactive).

Regarding `COC(=O)C(CC(C)C)NC(=O)CSc1nc(-c2ccccc2)c(C#N)c(=O)[nH]1` (centres undefined), the cell count in assay [1] came to 467. Moreover, the inhibition is -10.9% (inactive) in assay [1], -3.8% (inactive) in assay [3], 15.4% (inactive) in assay [7] and 28.8% (inactive) in assay [8]. Further, in assay [2], the inhibition of aggregation was -13% (inactive). The nuclei count in assay [2] was 64.5%; in assay [3], 81.7%. The fluorescence slope in assay [4] was -0.402 (inactive). Also, the NADPH fluorescence slope in assay [5] is -0.000101 (inactive). For the same compound, in assay [6], the slope is 0.0059 (inactive).

Turning to `Cc1ccc(S(=O)(=O)N2CCN(S(C)(=O)=O)C2c2ccccc2)cc1` (centres undefined), in assay [1], the cell count amounted to 464. In addition, the inhibition in assay [1] was 0% (inactive); in assay [3], 11.6% (inactive); in assay [7], 8.09% (inactive); in assay [8], 26.1% (inactive). For the same compound, in assay [2], the inhibition of aggregation was 10.2% (inactive). The figures for the nuclei count in assay [2] and in assay [3] were 93.5% and 114%, respectively. For the same compound, the fluorescence slope in assay [4] was -0.372 (inactive). The NADPH fluorescence slope in assay [5] is -4.8e-05 (inactive). Also, the slope in assay [6] was 0.00576 (inactive).

As for `COC(=O)c1ccc2c(=O)n(CC3CCCO3)c(=S)[nH]c2c1` (centres undefined), the cell count in assay [1] came to 548. For the same compound, the inhibition in assay [1] is 16% (inactive); in assay [3], -137% (inactive); in assay [7], 14.9% (inactive); in assay [8], 12.3% (inactive). For the same compound, the inhibition of aggregation in assay [2] is -9.1% (inactive). The nuclei count in assay [2] is 92.8%; in assay [3] it was 94.3%. Moreover, in assay [4], the fluorescence slope is -0.478 (inactive). In addition, the NADPH fluorescence slope in assay [5] is -2.8e-05 (inactive). Moreover, in assay [6], the slope is 0.00617 (inactive).

On to `COc1cccc(N2CCN(CC(=O)Nc3nnc(-c4ccccc4)s3)CC2)c1`, for which the cell count in assay [1] came to 417. Besides, the inhibition is 0.2% (inactive) in assay [1], -120% (inactive) in assay [3], 16% (inactive) in assay [7] and 22% (inactive) in assay [8]. In addition, in assay [2], the inhibition of aggregation was 2.3% (inactive). Moreover, the nuclei count came out at 105% in assay [2] and 118% in assay [3]. In assay [4], the fluorescence slope was -0.472 (inactive). The NADPH fluorescence slope in assay [5] was 8.2e-07 (inactive). In addition, the slope in assay [6] was 0.00594 (inactive).

Regarding `CCOC(=O)C1CSC(CC(=O)Nc2ccc(Cl)cc2)C(=O)N1` (centres undefined), the cell count in assay [1] turned out to be 704. In addition, the inhibition in assay [1] is 3.9% (inactive); in assay [3] it was -56.7% (inactive); in assay [7] it was -5.63% (inactive); in assay [8], 1.5% (inactive). In addition, the inhibition of aggregation in assay [2] was 7.4% (inactive). Also, the nuclei count in assay [2] was 103%; in assay [3], 132%. Further, the fluorescence slope in assay [4] is -0.325 (inactive). For the same compound, the NADPH fluorescence slope in assay [5] was -4.9e-05 (inactive). Also, in assay [6], the slope was 0.00513 (inactive).

On to `Cc1ccc2cc(C#N)c(NCCCNC(=O)C3CCCO3)nc2c1` (centres undefined), for which the cell count in assay [1] stood at 271. For the same compound, the inhibition in assay [1] is -2.8% (inactive); in assay [3], -25.3% (inactive); in assay [7], 9.51% (inactive); in assay [8], 10.8% (inactive). The inhibition of aggregation in assay [2] was -8.8% (inactive). Besides, the nuclei count in assay [2] stood at 82.7%; in assay [3], 116%. Moreover, the fluorescence slope in assay [4] was -0.476 (inactive). In addition, the NADPH fluorescence slope in assay [5] was -9.9e-05 (inactive). In assay [6], the slope was 0.00509 (inactive).

As a reminder, the inhibition is the relative decrease from the control value, in per cent.
